# Source: PubChem BioAssay
# Luc counter – blocks Kinase-Glo luciferase, a counter-screen artifact. Kinase-Glo luciferase, ATP luminescence, 8 min. Potency, µM (top dose mostly 38.3 µM), hits mostly inhibitors. 0.28% of 200,000 active. AID 1379. Q27757; active = well fitted curve in the direction sought with a large enough effect; inconclusive = small, poorly fitted or top-dose-only effect, or another doubt; inactive = no such curve, though single readings can be large; an effect the other way counts as inactive or inconclusive; note: nearly all actives have a fitted effect of over 60% in size
#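 Inhibition of Kinase-Glo luciferase light generation was assessed at 10 uM ATP in pH 7.2 imidazole buffer, with luminescence measured after eight minutes at ambient temperature.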
# IMPase Li inh – cell-permeable IMPase inhibitors with lithium potentiation; Potency, µM (titrated, usually from 59.4 µM), actives largely listed as inhibitors; 0.35% of 210,000 active; CHO-M1 cells, IP1 TR-FRET (IP-One), carbachol + lithium; AID 1457; active = well fitted curve in the direction sought with a large enough effect; inconclusive = small, poorly fitted or top-dose-only effect, or another doubt; inactive = no such curve, though single readings can be large; an effect the other way counts as inactive or inconclusive;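 note: IP1 builds up when IMPase is blocked and the TR-FRET signal falls; nearly all actives have a fitted effect of over 50% in size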
#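 Steps: plate 2000 CHO-M1 cells per well and culture 16–30 h; add compound and lithium; incubate 30 min, 37C; add d2-IP1 tracer and Eu cryptate anti-IP1 antibody in lysis buffer; read after 10 min at room temperature.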
# LMNA splice mod – LMNA splicing modulation; AID 1487; HeLa LMNA splicing GFP/RFP minigene ratio, 48 h; 0.01% of 200,000 active; Potency, µM (highest dose often 46.1 µM), usual class: inhibitors; active = well fitted inhibition curve with a large enough effect in the signal ratio, with a control signal flat, not every such curve was filed as active; inconclusive = small, poorly fitted or top-dose-only effect, or effect the other way, or a change in a side signal; the % refers to the signal ratio
#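 S3 HeLa cells stably expressing lamin A-EGFP splicing minigene plus DsRed2, 600 cells/well, 48 h compound exposure at 37C. Laser-scanning cytometry; analysed as GFP (500-530 nm)/RFP (575-640 nm) total intensity ratio; 0.5% DMSO vehicle.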
# HPGD inh – blocks human HPGD enzyme activity; P15428; AID 894; 4.3% of 150,000 active; purified HPGD, NADH fluorescence kinetic, PGE2 substrate; Potency, µM, usual class: inhibitors
# Target sequence (P15428 whole entry, looked up): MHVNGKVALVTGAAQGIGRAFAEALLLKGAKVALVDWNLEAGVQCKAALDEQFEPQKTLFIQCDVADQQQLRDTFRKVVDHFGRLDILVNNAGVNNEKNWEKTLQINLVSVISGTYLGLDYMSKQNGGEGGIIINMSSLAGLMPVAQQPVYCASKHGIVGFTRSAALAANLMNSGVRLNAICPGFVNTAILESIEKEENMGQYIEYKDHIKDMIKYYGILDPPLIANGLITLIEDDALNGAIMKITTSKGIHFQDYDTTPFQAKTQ
#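 NADH formation kinetics: reaction with 30 uM PGE2 and 1 mM NAD+ (final), 20 nM enzyme, Tris-HCl pH 8 with Tween 20, after 15 min compound preincubation at room temperature. Fluorescence change, last versus first of five reads.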
# ALDH1A1 block – blocks purified human ALDH1A1 activity; P00352; Purified ALDH1A1, NADH fluorescence, propionaldehyde substrate; Potency, µM (titrated, usually from 75.3 µM), most hits filed as inhibitors; 7.3% of 220,000 active; AID 1030
# Numbers stand for hits; 0 = inactive; ? = inconclusive; - = no result given; [ ] = remark or other dose. The list is not random: actives were taken first. Their share in the collection is about 9%. Unless noted, calls come from the whole dose curve; as a rule, active = well fitted inhibition curve with a large enough effect (not every such curve was filed as active); inconclusive = small, poorly fitted or top-dose-only effect, or another doubt; inactive = no such curve, though single readings can be large or run the other way.
SMILES,Luc counter,IMPase Li inh,LMNA splice mod,HPGD inh,ALDH1A1 block
N#CC1=C(N)Oc2n[nH]c(-c3ccccc3)c2C1c1ccsc1 (stereo not given),0,0,0,0,0
CCCn1c(N2CCN(CC(=O)Nc3ccc4c(c3)OCCO4)CC2)nc2ccccc21,0,0,0,0,25µM
COC(=O)c1ccc2c(=O)n(CCCCCC(=O)N3CCN(c4ccc(Cl)cc4)CC3)c(=O)[nH]c2c1,-,-,0,-,-
CC1CCN(c2nc3ccc(C(=O)N4CCN(Cc5ccccc5)CC4)cc3s2)CC1,0,0,?,14.1µM,20µM
CC(C)CNC(=O)CCCc1c[nH]c2ccccc12,0,0,0,14.1µM,0
CCC(C(=O)Nc1ccsc1C(=O)OC)c1ccccc1 (stereo not given),0,0,-,-,11µM
CC(C)CC(=O)NC(=S)Nc1ccc(S(=O)(=O)NC(C)(C)C)cc1,0,0,?,0,?
COC(=O)c1ccc(NS(=O)(=O)c2ccccc2)o1,0,0,0,-,0
O=C(O)COCC(=O)NCc1csc2ccccc12,-,-,-,-,0
COc1cccc(Nc2n[nH]c(=S)s2)c1,0,0,0,10µM,3.55µM
Cc1ccc(NC(=O)CSC2=C(C#N)C(c3ccc4c(c3)OCO4)CC(=O)N2)cc1C (stereo not given),0,0,?,0,0
O=C(O)CC12C[C@H]3C[C@@H](C1)CC(n1ncc(N4CCN(c5ccccc5)CC4)c(Cl)c1=O)(C3)C2,0,0,0,0,7.9µM
COc1ccc(-c2nc(N)nc(C)c2Oc2ccccc2Br)c(O)c1,0,0,?,0,?
c1ccc(Cc2nnc(N3CCOCC3)c3ccccc23)cc1,0,0,0,25µM,0
CC(=O)c1ccc(N2CCN(C(=O)c3ccc4c(=O)n(-c5ccccc5)c(=O)[nH]c4c3)CC2)cc1,0,0,?,0,14.1µM
O=S(=O)(c1ccccc1F)N(Cc1ccco1)Cc1nnc(-c2ccccc2Br)o1,0,0,?,25µM,14µM
O=C(Cn1cc2c(n1)CCCC2)Nc1ccccc1Br,0,0,0,?,0
Cc1ccc(-c2noc(CSc3nnnn3C3CCCCC3)n2)cc1,0,0,0,0,14.1µM
Cc1cc(Nc2ccccc2)n(-c2ccccc2)n1,0,0,0,17.8µM,0
CC(C)Cc1cc(C(=O)Nc2sc3c(c2C#N)CCCC3)no1,0,0,?,28µM,18µM
CCOC(=O)CNC(=O)N1CCCN(S(=O)(=O)c2ccc3c(ccn3CC)c2)CC1,-,-,0,-,-
O=c1cc(CSc2ccccc2)nc(-c2ccncc2)[nH]1,0,0,0,-,0
COC(=O)c1sccc1NC(=O)CSc1nnnn1-c1ccccc1F,0,0,?,0,14.1µM
Cc1ccc(C(CC(=O)c2ccco2)SCCO)cc1 (stereo not given),0,0,?,0,0
Cn1c2ccccc2n2c(=O)c(=O)n(CC(=O)N3CCCc4ccccc43)nc12,0,0,-,-,?
SMILES,Luc counter,IMPase Li inh,LMNA splice mod,HPGD inh,ALDH1A1 block
Cc1ccc(-n2c(C)cc(C(=O)NS(=O)(=O)c3ccc(C)cc3)c2C)cc1,0,0,0,0,0
Cc1ccc(OCc2nnc(SCC(=O)Nc3cccc4ccccc34)n2-c2ccccc2)cc1,0,0,?,0,0
Cc1sc2nc(CN3CCOCC3)nc(N3CCOCC3)c2c1C,0,0,0,0,14µM
O=C(Nc1ccccc1)C1Cc2ccccc2CN1C(=O)c1ccco1 (stereo not given),0,0,0,0,0
Cc1nc2ccn(Cc3cccnc3)c(=O)c2cc1C(=O)Nc1ccc(OC(F)(F)F)cc1,-,-,0,-,-
O=C1CC(NCc2ccc3c(c2)OCO3)C(=O)N1CCc1ccccc1 (stereo not given),0,0,0,0,14.1µM
CN(C)c1ccc(C(=O)OCC(=O)Nc2ccc(N3CCOCC3)cc2)cc1,-,-,-,-,12.6µM
O=c1[nH]c2ccc(Cl)cc2c(-c2ccccc2)c1SC(=S)N1CCCCC1,0,0,0,?,25µM
O=C(NCc1ccc2c(c1)OCO2)c1cccs1,0,0,0,28.2µM,0
O=S(=O)(Nc1nccs1)c1ccc(NS(=O)(=O)c2cccs2)cc1,0,0,0,0,17.8µM
O=C(NCC(=O)N1CCN(S(=O)(=O)c2cccs2)CC1)c1ccc(Cl)cc1,0,0,-,-,0
O=C(CCCn1c(=S)[nH]c2ccccc2c1=O)NC1CCCCC1,0,0,0,20µM,0
C[C@]12CCC3c4ccc(O)cc4CCC3C1CCC2OC(=O)CCC1CCCC1 (stereo not given in full),0,0,-,0,0
Cc1cccc(NC(=O)CSc2nsc(SCC(=O)Nc3cccc(C)c3)c2C#N)c1,0,0,0,0,?
O=C(O)CNC(=S)N(Cc1ccccc1)Cc1cccnc1,0,0,0,-,0
Cc1cc(C)c(-c2cc(NC(=O)CSc3n[nH]c(N)n3)n(-c3ccccc3)n2)cc1C,0,0,0,0,0
O=C(Nc1cccc(F)c1)N1CCC2(CC1)CCN(C(=O)c1ccco1)CC2,0,0,-,0,0
O=C(OCC(=O)c1cccs1)c1ccc(NC(=O)c2ccco2)cc1,0,0,0,0,18µM
O=[N+]([O-])C(=C1Nc2ccccc2N1)/C(Cl)=C(/Cl)Br,0,0,0,0,23.8µM
CCOC(=O)N1CCN(C(=O)c2ccc3nc(N4CCCCC4)sc3c2)CC1,0,0,0,0,0
COc1ccc(CCNS(=O)(=O)c2ccc(F)c(C(=O)Nc3ccc(Cl)cc3)c2)cc1OC,-,-,0,-,-
O=C(CCN1CCN(c2ccccc2F)CC1)Nc1ccccc1F,0,0,0,0,0
Cc1ccc(S(=O)(=O)c2cnc(-c3ccccc3)nc2N2CCCCC2)cc1,0,0,-,-,13µM
COC(=O)C1C(=O)C2=C(CC1C)NC(C)=C(C(=O)OC(C)C)C2c1ccc(C)o1 (stereo not given),0,0,0,0,0
COc1cc(C)c(/C=C/C(C)=C/C=C/C(C)=C/C(=O)O)c(C)c1C,-,0,?,-,?
SMILES,Luc counter,IMPase Li inh,LMNA splice mod,HPGD inh,ALDH1A1 block
c1ccc(Nc2nc3ccccc3[nH]2)nc1,0,0,0,32µM,?
CC(C)(C)c1ccc(S(=O)(=O)/C=C/C#N)cc1,0,0,?,10µM,0.11µM
CN(C)S(=O)(=O)c1cccc(NC(=O)c2ccc(N3CCOCC3)c([N+](=O)[O-])c2)c1,0,0,?,0,18µM
O=[N+]([O-])c1ccc(S(=O)(=O)Cc2ccccc2)c2nonc12,0[7.66 µM],0,-,3.16µM,1.78µM
CC(C)Cc1cc(C(=O)Nc2sc3c(c2C#N)CCC3)no1,0,0,0,?,22µM
C=CCN=c1scc(C)n1/N=C/c1ccc(O)c(O)c1,0,0,0,-,22µM
COc1cc(NC(=O)CN2C(=O)CN(C)C2=O)c(C)cc1[N+](=O)[O-],0,0,0,-,0
O=C(N1CCCCCC1)N1CCN(S(=O)(=O)c2ccccc2)CC1,0,0,0,0,6.3µM
CC#CCN1c2ccccc2[C@]23C[C@@H](C(=O)OC)N(S(=O)(=O)c4c(C)noc4C)C2=NC(C(=O)OC)=C(C(=O)OC)[C@H]13,0[7.66 µM],0,0[9.22 µM],0,0[13.5 µM]
O=C(CSc1nc2c(cnn2-c2ccc(F)cc2)c(=O)[nH]1)N1CCCc2ccccc21,-,-,0,-,0
